Bioassay records deposited in PubChem BioAssay by National Center for Advancing Translational Sciences (NCATS).
ATXN viability: Viability Counterscreen for Primary qHTS for Inhibitors of ATXN expression; S2 cells (HEK-293 line with an ATXN2-luciferase reporter) viability, CellTiter-Fluor protease fluorescence, 24 h; Potency, µM (doses to about 56.7 µM), hits mostly cytotoxic; hit rate 0.49% among 400,000; also: nearly all actives have a fitted effect of over 40% in size
ATXN2 expr inh: Primary qHTS for Inhibitors of ATXN expression; HEK-293 ATXN2-luciferase reporter, luminescence, 24 h; Potency, µM (titrated, usually from 57 µM), for inactives: top-dose activity change, negative = inhibition, most hits filed as inhibitors; hit rate 0.72% among 360,000; AID 1745845, 2022; also: % is scaled to controls: 0 for no effect and ±100 for the full control effect; nearly all actives have a fitted effect of over 55% in size
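ATXN2-luciferase reporter cells (luciferase flanked by upstream and downstream ATXN2 gene portions) were treated 24 h at 37 °C with compounds at up to 57 uM. SteadyGlo luminescence gave expression; GF-AFC fluorescence gave viability.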
TDP1 cell noCPT: qHTS for Inhibitors of human tyrosyl-DNA phosphodiesterase 1 (TDP1): qHTS in cells in absence of CPT | hit rate 15% among 420,000 | DT40 Tdp1-/- hTDP1 cells, no CPT, ATP luminescence, 48 h | Potency, µM (top dose mostly 46.2 µM), for inactives: at the top dose activity change, negative = growth inhibition, actives largely listed as inhibitors | AID 686978, 2013; also: % is scaled to controls: 0 for no effect and ±100 for the full control effect; nearly all actives have a fitted effect of over 55% in size
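Stably hTDP1-transfected Tdp1-null chicken DT40 cells were treated with library compounds minus camptothecin and grown for at least 48 hr at 37 °C, after which cellular ATP was quantified by luminescence.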
TDP1 cell CPT: qHTS for Inhibitors of human tyrosyl-DNA phosphodiesterase 1 (TDP1): qHTS in cells in presence of CPT | chicken DT40 Tdp1-/-;hTDP1 cells + 20 nM CPT, ATP luminescence, 48 h | Potency, µM (series often up to 46.2 µM), without a hit: top-dose activity change, negative = growth inhibition, most hits filed as inhibitors | hit rate 12% among 420,000 | AID 686979, 2013; also: % is scaled to controls: 0 for no effect and ±100 for the full control effect; nearly all actives have a fitted effect of over 55% in size
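Chicken DT40 Tdp1-/- cells complemented with human TDP1, 400 cells/well, exposed to compounds plus 20 nM camptothecin for at least 48 h at 37 C; viability read as ATP content by CellTiter-Glo luminescence.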
TGFb inhibitor: qHTS for Inhibitors of TGF-b; HepG2 CAGA-GFP TGF-b/SMAD3 reporter, GFP fluorescence, 18 h; TGF-beta stimulated, 500 pg/mL final; Potency, µM (series often up to 46.1 µM), for inactives: top-dose activity, negative = inhibition, usual class: inhibitors; hit rate 1.2% among 410,000; also: % is scaled to controls: 0 for no effect and ±100 for the full control effect; nearly all actives have a fitted effect of over 65% in size
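First, reporter cells (HEPG2 CAGA-GFP) rested 2 h at 37 degrees C. Next, compounds were pinned in and TGF-beta added to 500 pg/mL final. After 18 h, GFP was imaged per cell and summed per well.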
HepG2 viability: qHTS for Inhibitors of TGF-b: Cytotox Counterscreen; HepG2 CAGA-GFP viability, ATP luminescence, 18 h; Potency, µM (series often up to 46.1 µM), for the others: at the highest dose activity change, negative = cytotoxicity, hits mostly cytotoxic; hit rate 0.76% among 410,000; AID 588856, 2011
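HepG2 CAGA-GFP cells (1000/well, DMEM with 1% FBS) received compound, then TGF-beta at 500 pg/mL final, and were incubated 18 hours at 37 degrees C. Viability was read by CellTiter-Glo luminescence. Media-only wells were set as complete cell-killing and DMSO as no toxicity.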
Starred values were filed as active, the others as inactive; i = inactive; ? = inconclusive; . = no result shown; [ ] = remark or other dose. An excerpt weighted towards active compounds, which were near 17% of everything screened. Calls follow the shape of the dose curve; as a rule, active = well fitted curve in the direction sought with a large enough effect; inconclusive = small, poorly fitted or top-dose-only effect, or another doubt; inactive = no such curve, though single readings can be large; an effect the other way counts as inactive or inconclusive. Potency is read from the fitted curve at half-maximal effect.

SMILES | ATXN viability | ATXN2 expr inh | TDP1 cell noCPT | TDP1 cell CPT | TGFb inhibitor | HepG2 viability
O=C(NC1CC(=O)N(c2ccc(F)cc2)C1)c1ccco1 (stereo unspecified) | . | . | -22% | -16% | 30% | 5%
CCOC(=O)COc1cccc2c(=O)n(CC(=O)NCc3ccc4c(c3)OCO4)ccc12 | i | -8% | 1.8µM* | 1.8µM* | -3% | -3%
COc1ccc2cc(C3CC=C(CO)CN3S(=O)(=O)c3ccccc3[N+](=O)[O-])n(C(=O)OC(C)(C)C)c2c1 (stereo unspecified) | . | . | 21µM* | 23µM* | . | .
O=C(c1cnn(-c2nccc(-c3ccccc3C(F)(F)F)n2)c1C1CC1)N1CCN(CCO)CC1 | i | . | -16% | -11%[9.04 µM] | . | .
Cc1oc2cc([N+](=O)[O-])c(O)c([N+](=O)[O-])c2c1C(=O)c1ccc(Cl)cc1 | ? | . | ? | 23µM* | -30% | -46%
COc1ccc(C(=O)CN2CCN(c3cc(C)nc4ccccc34)CC2)cc1 | ? | -31% | 29µM* | 26µM* | ? | 26%
Cc1ccc2cc(CN(c3ccccc3)S(=O)(=O)c3ccccc3)c(=O)[nH]c2c1 | i | 37% | ? | -25% | 13% | 21%
COc1ccc(CCNC(=O)CCCCn2c(=O)c3ccccc3n(Cc3ccc(F)cc3Cl)c2=O)cc1OC | i | -1% | 6.5µM* | 21µM* | -1% | 17%
COc1ccc(C(=O)OC(C)C(=O)NC(C)CCc2ccccc2)cc1OC (stereo unspecified) | i | . | ? | -26% | -3% | -24%
Cc1cc(C)n(C(C[N+](=O)[O-])c2ccc(Cl)cc2)n1 (stereo unspecified) | ? | -33% | 2.3µM* | 2.3µM* | ? | 0%
CCCCC(=O)NC(c1ccccc1Cl)c1c(O)ccc2ccccc12 (stereo unspecified) | i | -8% | ? | ? | ? | -14%
O=C(CCN1c2ccccc2Sc2ccccc21)OCc1nnc(-c2ccccc2)o1 | i | 0% | -4% | -12% | -7% | 6%
CCc1c(C)sc2c1CCN(C(=O)Nc1cc(OC)c(OC)c(OC)c1)C2c1ccccc1 (stereo unspecified) | ? | -7% | ? | ? | ? | -27%
O=S(=O)(Nc1cccc2ccccc12)c1ccc2ccccc2c1 | . | . | . | . | ? | -18%
C[n+]1ccccc1/C=C/c1ccc2ncccc2c1 | i | . | 1% | 5% | 4% | -15%
CN1CCN(c2ncc3nc(-c4cccs4)c(=O)n(CCC#N)c3n2)CC1 | . | . | ? | -88% | . | .
Cc1ccc2[nH]cc(S(=O)(=O)c3ccc(F)cc3)c(=O)c2c1 | i | -9% | 9.2µM* | ? | -18% | -12%
COc1cc(Cl)c(C)cc1NC(=O)CSCc1nc(-c2ccc(OC)c(OC)c2)no1 | . | . | 16µM* | 21µM* | -1% | -22%
CCOC(=O)c1cccc(NC(=O)CCC(=O)N2CC(C)Oc3ccc(C)cc32)c1 (stereo unspecified) | i | -13% | ? | 23µM* | -26% | 0%
CC(=O)c1c(C)[nH]c(C(=O)CN2CCN(S(=O)(=O)c3ccc(C(C)C)cc3)CC2)c1C | i | -9% | 10µM* | 15µM* | -24% | -17%
COc1ccc2ccccc2c1CN1CCN(C(=O)c2ccco2)CC1 | i | -27% | 15µM* | 18µM* | 7% | -8%
Cc1ccc(NC(=O)Cn2c(=O)n(-c3ccc(C)cc3)c(=O)c3c2cnn3C)cc1 | i | 0% | -1% | -12% | -11% | -7%
CCNC(=O)N(C)c1c(CC)nc2ccc(C(=O)Nc3cccc(OCC(=O)N(C)C)c3)cn12 | i | 8% | -6% | -3% | 7% | -1%
CCOc1ccccc1N1CC(C(=O)NNC(=O)c2cc(OC)c(OC)c(OC)c2)CC1=O (stereo unspecified) | i | 16% | 3.7µM* | 7% | -3% | 5%
